Structures can show the parent of a compound that is named as a salt. ± gives the standard deviation of the averaged measurements.
These molecules were tested on MDA-MB-231 (assay: cell viability relative to vehicle unstimulated control (fraction); higher = more viable cells). Details: pre-treatment time: 18 h then 24 h IFNg/TNF.
For `COc1cc2c(cc1OC)-c1c(OC)c(OC)cc3c1[C@H](C2)N(C)CC3` [(S)-Glaucine (Alkaloid purified from Papaver somniferum)], the cell viability was 0.967 ± 0.013. `CC(=O)O[C@@]12C[C@@H](C)[C@@]3(O)[C@@H](C=C(CO)C[C@]4(O)C(=O)C(C)=C[C@@H]34)[C@@H]1C2(C)C` [Prostratin] (compound dose: 10 uM) was tested, and the cell viability was 1.31 ± 0.36. Molecule `CC1=C(O)C(=O)C=C2C1=CC=C1[C@@]2(C)CC[C@@]2(C)[C@@H]3C[C@](C)(C(=O)O)CC[C@]3(C)CC[C@]12C` [Tripterin] (compound dose: 10 uM) has a cell viability of 0.0346 ± 0.01. `CN1[C@@H]2CC(O)C[C@H]1[C@@H]1O[C@@H]12` (some centres not stated) [Scopine] (compound dose: 10 uM) showed a cell viability of 1. `C[C@@]12C[C@@H](c3ccoc3)OC(=O)[C@@H]1CC[C@]1(C)[C@H]2[C@@H]2C=C[C@@]1(O)C(=O)O2` [Columbin] (compound dose: 10 uM) was tested, and the cell viability was 0.9915 ± 0.0091. Molecule `Cc1cc(O)c2c(=O)c3c(O)cc(O)c4c5c(O)cc(O)c6c(=O)c7c(O)cc(C)c8c1c2c(c34)c(c78)c65` [Hypericin] (compound dose: 10 uM) has a cell viability of 0.0887 ± 0.085. `CN1[C@@H]2CC[C@H]1C[C@@H](OC(=O)C(CO)c1ccccc1)C2` (some centres not stated) [Atropine sulfate] (compound dose: 10 uM) showed a cell viability of 0.996 ± 0.016. Work on `COc1ccc2c3c1O[C@H]1CC(=O)C=C[C@@]31CCN(C)C2` [Galanthaminone] (compound dose: 10 uM) yielded a cell viability of 0.953 ± 0.034. For `C=C1[C@@H]2CC[C@H]3[C@]4(C)C[C@H](O[C@@H]5O[C@H](CO)[C@@H](OS(=O)(=O)O)[C@H](OS(=O)(=O)O)[C@H]5OC(=O)CC(C)C)CC(C(=O)O)(C(=O)O)[C@H]4CC[C@]3(C2)[C@H]1O` [Carboxyatractyloside (dipotassium)] (compound dose: 10 uM), the cell viability was 1.03 ± 0.071. Molecule `COc1cc(C2OCC3C(c4cc(OC)c(O[C@@H]5O[C@H](CO)[C@@H](O)[C@H](O)[C@H]5O)c(OC)c4)OCC23)cc(OC)c1O[C@H]1O[C@@H](CO)[C@H](O)[C@@H](O)[C@@H]1O` (some centres not stated) [Eleutheroside E] (compound dose: 10 uM) has a cell viability of 0.947 ± 0.033. In the case of `C=C1[C@@H]2CCC3[C@@](CC[C@@H]4[C@H](C(=O)O)C[C@@H](O[C@@H]5O[C@H](CO)[C@@H](OS(=O)(=O)O)[C@H](OS(=O)(=O)O)[C@H]5OC(=O)CC(C)C)C[C@@]34C)(C2)[C@@H]1O` (some centres not stated) [Atractyloside (potassium salt)] (compound dose: 10 uM), the cell viability is reported as 0.797 ± 0.18. `O=C(O)c1ccc(=O)[nH]c1` [6-hydroxynicotinic acid] (compound dose: 10 uM) gave a cell viability of 0.951 ± 0.036. `C[C@@H]1CC[C@@]2(OC1)O[C@H]1C[C@H]3[C@@H]4CC=C5C[C@@H](O[C@@H]6O[C@H](CO)[C@@H](O[C@@H]7O[C@@H](C)[C@H](O[C@@H]8O[C@@H](C)[C@H](O)[C@@H](O)[C@H]8O)[C@@H](O)[C@H]7O)[C@H](O)[C@H]6O[C@@H]6O[C@@H](C)[C@H](O)[C@@H](O)[C@H]6O)CC[C@]5(C)[C@H]4CC[C@]3(C)[C@H]1[C@@H]2C` [Formosanin C] (compound dose: 10 uM) was tested, and the cell viability was -0.00547 ± 0.0077. Work on `CC(=O)OC(C)(C)/C=C/C(=O)[C@](C)(O)[C@H]1[C@H](O)C[C@@]2(C)[C@@H]3CC=C4[C@@H](C=C(O)C(=O)C4(C)C)[C@]3(C)C(=O)C[C@]12C` [Cucurbitacin E] (compound dose: 10 uM) yielded a cell viability of 0.52 ± 0.0012. Molecule `COc1cc(C[C@H]2C(=O)OC[C@@H]2Cc2ccc3c(c2)OCO3)cc(OC)c1OC` [Yatein] (compound dose: 10 uM) has a cell viability of 0.9961 ± 0.0012. With `C=C1[C@H](OC(=O)c2ccccc2)C[C@H]2[C@@H](/C=C(\C)C(=O)[C@@]3(OC(C)=O)C[C@H](C)[C@H](OC(=O)c4ccccc4)[C@@H]3[C@H]1OC(C)=O)C2(C)C` [Euphorbia factor L2] (compound dose: 10 uM) the cell viability was 1.07 ± 0.015. Molecule `COc1cc2c(cc1OC)-c1c3c(cc4c1[C@H](C2)N(C)CC4)OCO3` [Dicentrine] (compound dose: 10 uM) has a cell viability of 0.83 ± 0.043. `CC(=O)OC[C@]12[C@H](OC(C)=O)[C@H](OC(C)=O)[C@@H]3[C@@H](OC(C)=O)[C@@]14O[C@@]3(C)COC(=O)c1cccnc1CCC(C)C(=O)O[C@@H]([C@H](OC(=O)c1ccco1)[C@@H]2OC(C)=O)[C@]4(C)O` (some centres not stated) [Wilforgine] (compound dose: 10 uM) showed a cell viability of 1.02 ± 0.14. In the case of `CC(C)[C@]12O[C@H]1[C@@H]1O[C@]13[C@]1(O[C@H]1C[C@H]1C4=C(CC[C@@]13C)C(=O)OC4)[C@@H]2O` [Triptolide] (compound dose: 10 uM), the cell viability is reported as 0.64 ± 0.034. Work on `CC(C)C1=CC(=O)[C@@](C)(C2[C@H](O)C[C@@]3(C)[C@@H]4CC=C5[C@@H](CC[C@@H](OC6OCC(O)C(O)C6OC6OC(C)C(O)C(O)C6O)C5(C)C)[C@]4(C)C(=O)C[C@]23C)O1` (some centres not stated) [Picfeltarraenin IA] (compound dose: 10 uM) yielded a cell viability of 0.9887 ± 0.0091. `CCCC(=O)O[C@@H]1[C@@H](C)[C@@]2(O)[C@@H](C=C(CO)C[C@]3(O)C(=O)C(C)=C[C@@H]23)[C@@H]2C(C)(C)[C@]12OC(=O)CCC` [Phorbol 12,13-Dibutyrate] (compound dose: 10 uM) was tested, and the cell viability was 1.09 ± 0.072. `C=C1[C@H](OC(C)=O)[C@@H](OC(=O)c2ccccc2)[C@@H](OC(C)=O)C(C)(C)[C@H]2O[C@](O)([C@@H](C)C2=O)[C@@]2(OC(C)=O)C[C@H](C)[C@H](OC(C)=O)[C@@H]2[C@H]1OC(C)=O` [Kansuinine A] (compound dose: 10 uM) showed a cell viability of 0.934 ± 0.028. Work on `CC1=C2[C@H]3OC(=O)[C@@H](C)[C@@H]3CC[C@@]2(C)C=CC1=O` [Santonin] (compound dose: 10 uM) yielded a cell viability of 0.9716 ± 0.0046. Work on `CC(=O)O[C@H]1[C@H]2[C@@H](OC(=O)Cc3ccccc3)[C@@H](C)C[C@]2(OC(C)=O)C(=O)/C(C)=C/[C@@H]2[C@H](CC[C@@]13CO3)C2(C)C` [Euphorbiasteroid] (compound dose: 10 uM) yielded a cell viability of 0.981 ± 0.059. `CC1=C[C@H]2[C@@]3(O)[C@H](C)[C@@H](O)[C@]4(O)[C@H]([C@@H]3C=C(CO)C[C@]2(O)C1=O)C4(C)C` [Phorbol] (compound dose: 10 uM) gave a cell viability of 1.02 ± 0.074. `CC(C)c1ccc2c(c1O)CC[C@H]1C3=C(CC[C@]21C)C(=O)OC3` [Triptophenolide] (compound dose: 10 uM) showed a cell viability of 0.9594 ± 0.0068. `CC(=O)O[C@H]1C[C@H](O[C@H]2[C@@H](O)C[C@H](O[C@H]3[C@@H](O)C[C@H](O[C@H]4CC[C@@]5(C)[C@H](CC[C@@H]6[C@@H]5C[C@@H](O)[C@]5(C)[C@@H](C7=CC(=O)OC7)CC[C@]65O)C4)O[C@@H]3C)O[C@@H]2C)O[C@H](C)[C@H]1O[C@@H]1O[C@H](CO)[C@@H](O)[C@H](O)[C@H]1O` [Lanatoside C] (compound dose: 10 uM) gave a cell viability of 0.607 ± 0.021.

Reference: the supplement of paper PMC13094657
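Also: viability of the cells left after supernatant collection, read with Deep Blue dye added for 4 h, as absorbance at 570 nm minus 600 nm.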
